Experimental data taken from PubChem BioAssay.
Records with an inconclusive call do not appear. For some of these results: Measured potencies and affinities stand elsewhere. The source made the active and inactive calls. Unless noted, no rule for the calls is given here.

Biological target: ATP-dependent translocase ABCB1 (Homo sapiens) (UniProt P08183)
Experiment: P-glycoprotein substrate transport blockade – cell-based (AID 377; in the data active = fluorescence slope change above about 50%)
Settings: MDR1-expressing cells, fluorescent substrate accumulation slope; stronger effect = higher value; concentration not given here

ATP-dependent translocase ABCB1 (Homo sapiens), sequence (P08183 whole entry, looked up): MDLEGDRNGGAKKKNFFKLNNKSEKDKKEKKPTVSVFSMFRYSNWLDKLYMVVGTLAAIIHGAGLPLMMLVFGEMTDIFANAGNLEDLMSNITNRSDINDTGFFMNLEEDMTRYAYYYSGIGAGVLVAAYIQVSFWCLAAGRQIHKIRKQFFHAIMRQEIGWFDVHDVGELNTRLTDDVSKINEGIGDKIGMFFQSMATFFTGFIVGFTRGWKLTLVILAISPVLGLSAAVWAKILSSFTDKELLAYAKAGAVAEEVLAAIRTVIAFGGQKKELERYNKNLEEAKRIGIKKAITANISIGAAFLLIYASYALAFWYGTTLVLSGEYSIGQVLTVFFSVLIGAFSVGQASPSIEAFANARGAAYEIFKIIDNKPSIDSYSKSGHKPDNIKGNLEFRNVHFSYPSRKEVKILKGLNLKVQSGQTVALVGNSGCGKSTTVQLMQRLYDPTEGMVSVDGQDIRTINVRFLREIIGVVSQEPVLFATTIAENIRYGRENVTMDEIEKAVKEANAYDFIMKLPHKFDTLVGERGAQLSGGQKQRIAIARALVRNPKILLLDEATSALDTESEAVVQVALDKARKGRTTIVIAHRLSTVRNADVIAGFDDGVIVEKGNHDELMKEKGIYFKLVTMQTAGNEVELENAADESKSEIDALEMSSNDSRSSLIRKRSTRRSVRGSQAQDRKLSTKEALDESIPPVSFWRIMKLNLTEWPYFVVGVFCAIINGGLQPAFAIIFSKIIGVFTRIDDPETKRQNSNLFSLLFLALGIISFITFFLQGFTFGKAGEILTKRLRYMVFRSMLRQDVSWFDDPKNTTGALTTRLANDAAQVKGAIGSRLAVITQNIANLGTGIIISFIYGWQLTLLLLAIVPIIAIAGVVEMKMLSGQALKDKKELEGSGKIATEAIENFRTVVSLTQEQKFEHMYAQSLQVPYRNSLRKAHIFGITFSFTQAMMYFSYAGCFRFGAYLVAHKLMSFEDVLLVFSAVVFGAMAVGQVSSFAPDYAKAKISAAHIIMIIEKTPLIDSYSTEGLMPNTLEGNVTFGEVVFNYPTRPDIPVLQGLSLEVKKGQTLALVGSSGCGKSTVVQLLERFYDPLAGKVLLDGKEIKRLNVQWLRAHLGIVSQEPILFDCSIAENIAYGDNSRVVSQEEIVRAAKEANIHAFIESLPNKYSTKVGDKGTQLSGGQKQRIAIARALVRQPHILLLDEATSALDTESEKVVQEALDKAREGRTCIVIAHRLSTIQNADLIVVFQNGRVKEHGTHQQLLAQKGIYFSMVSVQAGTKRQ

Q: Which fluorescence slope change does the source give for CC1=C(/C=C/C(C)=C/C=C/C(C)=C\C(=O)O)C(C)(C)CCC1 here?
A: Its fluorescence slope change is 188% (active).

Q: For CNCCC(Oc1ccc(C(F)(F)F)cc1)c1ccccc1 (configuration not stated), which fluorescence slope change is on record?
A: The fluorescence slope change was 110% (active).

Q: For C[N+]1(C)CCCC(OC(=O)C(O)(c2ccccc2)c2ccccc2)C1 (configuration not stated), which fluorescence slope change is on record?
A: Its fluorescence slope change is 13% (inactive).

Tested on: not listed separately
Experiment: blockers of polyQ-driven CASP3 activation – cell-based (AID 1583)
Settings: polyglutamine-induced caspase-3 activation, cell assay; stronger effect = higher value; concentration not given here

Q: Which inhibition does the source give for COC(=O)[C@H](c1ccccc1Cl)N1CCc2sccc2C1 here?
A: Its inhibition is 62%.

Q: Which inhibition does the source give for CN(C)c1nc(N(C)C)nc(N(C)C)n1 here?
A: Its inhibition is -2.79%.

Q: With Nc1ncnc2c1ncn2[C@@H]1O[C@H](CO)[C@@H](O)[C@@H]1O as the compound, how does the inhibition read?
A: The inhibition was 13.4%.

Q: For CC(C)NCC(O)COc1ccc(CC(N)=O)cc1 (configuration not stated), which inhibition is on record?
A: Its inhibition is 16.6%.

Q: Which inhibition does the source give for C[N+]1(C)CCCC(OC(=O)C(O)(c2ccccc2)c2ccccc2)C1 (configuration not stated) here?
A: Its inhibition is -22.1%.

Q: With CC(C)NCC(O)COc1cccc2ccccc12 (configuration not stated) as the compound, how does the inhibition read?
A: Its inhibition is -12.7%.

Q: For CC(C(=O)O)c1ccc(-c2ccccc2)c(F)c1 (configuration not stated), which inhibition is on record?
A: Its inhibition is 20.8%.

Tested on: not listed separately
Experiment: yeast 75Q aggregation reduction – 75Q-TubU reporter (AID 1593)
Settings: Yeast 75Q polyglutamine aggregation reporter

Q: For COC(=O)[C@H](c1ccccc1Cl)N1CCc2sccc2C1, which score is on record?
A: The score was 1.18.

Q: With CN(C)c1nc(N(C)C)nc(N(C)C)n1 as the compound, how does the score read?
A: Its score is 1.33.

Q: Which score does the source give for Nc1ncnc2c1ncn2[C@@H]1O[C@H](CO)[C@@H](O)[C@@H]1O here?
A: Its score is 1.04.

Q: For CC(C)NCC(O)COc1ccc(CC(N)=O)cc1 (configuration not stated), which score is on record?
A: The score was 1.42.

Q: Which score does the source give for C[N+]1(C)CCCC(OC(=O)C(O)(c2ccccc2)c2ccccc2)C1 (configuration not stated) here?
A: The score was 1.26.

Q: For CC(C)NCC(O)COc1cccc2ccccc12 (configuration not stated), which score is on record?
A: Its score is 1.12.

Q: Which score does the source give for CC(C(=O)O)c1ccc(-c2ccccc2)c(F)c1 (configuration not stated) here?
A: Its score is 0.

Tested on: not listed separately
Experiment: restoration of touch response, mutant HTT neurons – whole organism, C. elegans mechanosensory neurons, N-terminal huntingtin (AID 1599)
Settings: C. elegans polyQ-huntingtin mechanosensory neurons, stronger effect = higher value

Q: Which rescue above control does the source give for COC(=O)[C@H](c1ccccc1Cl)N1CCc2sccc2C1 here?
A: The rescue above control was 1.25.

Q: For CN(C)c1nc(N(C)C)nc(N(C)C)n1, which rescue above control is on record?
A: The rescue above control was 6.66.

Q: Which rescue above control does the source give for Nc1ncnc2c1ncn2[C@@H]1O[C@H](CO)[C@@H](O)[C@@H]1O here?
A: Its rescue above control is -14.3.

Q: For CC(C)NCC(O)COc1ccc(CC(N)=O)cc1 (configuration not stated), which rescue above control is on record?
A: Its rescue above control is -0.75.

Q: With C[N+]1(C)CCCC(OC(=O)C(O)(c2ccccc2)c2ccccc2)C1 (configuration not stated) as the compound, how does the rescue above control read?
A: The rescue above control was -3.59.

Q: With CC(C)NCC(O)COc1cccc2ccccc12 (configuration not stated) as the compound, how does the rescue above control read?
A: Its rescue above control is -3.83.

Q: Which rescue above control does the source give for CC(C(=O)O)c1ccc(-c2ccccc2)c(F)c1 (configuration not stated) here?
A: Its rescue above control is 19.

Tested on: not listed separately
Experiment: blockers of cytochrome c efflux from mitochondria – biochemical, purified mitochondria (AID 1603);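 also: mouse liver mitochondria challenged with calcium chloride; signal normalized to the plate average as 100%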
Settings: stronger effect = lower value

Q: Which cytochrome c release ratio does the source give for COC(=O)[C@H](c1ccccc1Cl)N1CCc2sccc2C1 here?
A: The cytochrome c release ratio was 0.98.

Q: Which cytochrome c release ratio does the source give for CN(C)c1nc(N(C)C)nc(N(C)C)n1 here?
A: The cytochrome c release ratio was 1.53.

Q: For Nc1ncnc2c1ncn2[C@@H]1O[C@H](CO)[C@@H](O)[C@@H]1O, which cytochrome c release ratio is on record?
A: The cytochrome c release ratio was 1.16.

Q: Which cytochrome c release ratio does the source give for CC(C)NCC(O)COc1ccc(CC(N)=O)cc1 (configuration not stated) here?
A: The cytochrome c release ratio was 0.86.

Q: With C[N+]1(C)CCCC(OC(=O)C(O)(c2ccccc2)c2ccccc2)C1 (configuration not stated) as the compound, how does the cytochrome c release ratio read?
A: Its cytochrome c release ratio is 1.17.

Q: For CC(C)NCC(O)COc1cccc2ccccc12 (configuration not stated), which cytochrome c release ratio is on record?
A: Its cytochrome c release ratio is 1.04.

Q: Which cytochrome c release ratio does the source give for CC(C(=O)O)c1ccc(-c2ccccc2)c(F)c1 (configuration not stated) here?
A: Its cytochrome c release ratio is 0.68.

Tested on: not listed separately
Experiment: polyglutamine aggregate formation blockers (AID 1604)
Settings: polyglutamine-induced protein aggregation inhibition assay; stronger effect = higher value; concentration not given here

Q: Which inhibition of aggregation does the source give for COC(=O)[C@H](c1ccccc1Cl)N1CCc2sccc2C1 here?
A: The inhibition of aggregation was 77.8%.

Q: For CN(C)c1nc(N(C)C)nc(N(C)C)n1, which inhibition of aggregation is on record?
A: Its inhibition of aggregation is 78.1%.

Q: For Nc1ncnc2c1ncn2[C@@H]1O[C@H](CO)[C@@H](O)[C@@H]1O, which inhibition of aggregation is on record?
A: Its inhibition of aggregation is 56.1%.

Q: Which inhibition of aggregation does the source give for CC(C)NCC(O)COc1ccc(CC(N)=O)cc1 (configuration not stated) here?
A: The inhibition of aggregation was -11.1%.

Q: Which inhibition of aggregation does the source give for C[N+]1(C)CCCC(OC(=O)C(O)(c2ccccc2)c2ccccc2)C1 (configuration not stated) here?
A: Its inhibition of aggregation is 55%.

Q: With CC(C)NCC(O)COc1cccc2ccccc12 (configuration not stated) as the compound, how does the inhibition of aggregation read?
A: Its inhibition of aggregation is 62.1%.

Q: Which inhibition of aggregation does the source give for CC(C(=O)O)c1ccc(-c2ccccc2)c(F)c1 (configuration not stated) here?
A: Its inhibition of aggregation is 29%.

Tested on: not listed separately
Experiment: glutamate transport activators, MN-1 cells, MN-1 cell line (AID 1612);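 also: 0% = mean of DMSO vehicle wells on each plate; positive means more glutamate uptake than control and negative means less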
Settings: MN-1 motor neuron cells, stronger effect = higher value

Q: Which glutamate uptake change does the source give for COC(=O)[C@H](c1ccccc1Cl)N1CCc2sccc2C1 here?
A: The glutamate uptake change was -7.57%.

Q: For CN(C)c1nc(N(C)C)nc(N(C)C)n1, which glutamate uptake change is on record?
A: Its glutamate uptake change is 20.9%.

Q: For Nc1ncnc2c1ncn2[C@@H]1O[C@H](CO)[C@@H](O)[C@@H]1O, which glutamate uptake change is on record?
A: The glutamate uptake change was 13.7%.

Q: For CC(C)NCC(O)COc1ccc(CC(N)=O)cc1 (configuration not stated), which glutamate uptake change is on record?
A: Its glutamate uptake change is -9.65%.

Q: Which glutamate uptake change does the source give for C[N+]1(C)CCCC(OC(=O)C(O)(c2ccccc2)c2ccccc2)C1 (configuration not stated) here?
A: The glutamate uptake change was -13.3%.

Q: For CC(C)NCC(O)COc1cccc2ccccc12 (configuration not stated), which glutamate uptake change is on record?
A: The glutamate uptake change was 4.46%.

Q: For CC(C(=O)O)c1ccc(-c2ccccc2)c(F)c1 (configuration not stated), which glutamate uptake change is on record?
A: Its glutamate uptake change is 14.1%.

Tested on: not listed separately
Experiment: GFP-Q80 aggregate reduction, neuronal-like cells, cell-based, NGF-treated PC12, GFPQ80 (AID 1614);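 also: lower means fewer inclusions and 0 means no inclusions at all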
Settings: PC12 NGF-treated GFP-polyQ80 inclusion reduction

Q: With COC(=O)[C@H](c1ccccc1Cl)N1CCc2sccc2C1 as the compound, how does the inclusion score read?
A: The inclusion score was 2.

Q: With CN(C)c1nc(N(C)C)nc(N(C)C)n1 as the compound, how does the inclusion score read?
A: The inclusion score was 2.

Q: For Nc1ncnc2c1ncn2[C@@H]1O[C@H](CO)[C@@H](O)[C@@H]1O, which inclusion score is on record?
A: The inclusion score was 1.5.

Q: For CC(C)NCC(O)COc1ccc(CC(N)=O)cc1 (configuration not stated), which inclusion score is on record?
A: Its inclusion score is 2.

Q: With C[N+]1(C)CCCC(OC(=O)C(O)(c2ccccc2)c2ccccc2)C1 (configuration not stated) as the compound, how does the inclusion score read?
A: The inclusion score was 2.

Q: For CC(C)NCC(O)COc1cccc2ccccc12 (configuration not stated), which inclusion score is on record?
A: Its inclusion score is 2.

Q: With CC(C(=O)O)c1ccc(-c2ccccc2)c(F)c1 (configuration not stated) as the compound, how does the inclusion score read?
A: Its inclusion score is 2.

Tested on: not listed separately
Experiment: 75Q-TubH aggregate inhibition, S. cerevisiae, yeast (AID 1616)
Settings: S. cerevisiae 75Q-TubH polyglutamine aggregation suppression; stronger effect = higher value

Q: Which aggregation suppression score does the source give for COC(=O)[C@H](c1ccccc1Cl)N1CCc2sccc2C1 here?
A: The aggregation suppression score was 1.88.

Q: With CN(C)c1nc(N(C)C)nc(N(C)C)n1 as the compound, how does the aggregation suppression score read?
A: Its aggregation suppression score is 1.21.

Q: Which aggregation suppression score does the source give for Nc1ncnc2c1ncn2[C@@H]1O[C@H](CO)[C@@H](O)[C@@H]1O here?
A: Its aggregation suppression score is 0.666.

Q: Which aggregation suppression score does the source give for CC(C)NCC(O)COc1ccc(CC(N)=O)cc1 (configuration not stated) here?
A: Its aggregation suppression score is 1.39.

Q: For C[N+]1(C)CCCC(OC(=O)C(O)(c2ccccc2)c2ccccc2)C1 (configuration not stated), which aggregation suppression score is on record?
A: Its aggregation suppression score is 1.44.

Q: With CC(C)NCC(O)COc1cccc2ccccc12 (configuration not stated) as the compound, how does the aggregation suppression score read?
A: The aggregation suppression score was 0.965.

Q: For CC(C(=O)O)c1ccc(-c2ccccc2)c(F)c1 (configuration not stated), which aggregation suppression score is on record?
A: The aggregation suppression score was 0.00404.

Tested on: not listed separately
Experiment: compounds altering circadian rhythm period length – cell-based, LOPAC library, luminescence reporter (AID 2774);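 also: values are relative to mean of DMSO wells on each plate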
Settings: circadian reporter cells, at 7 µM, actives lie on both sides

Q: For COc1ccc(/C=C/C(=O)Nc2ccccc2C(=O)O)cc1OC, which period change is on record?
A: The period change was -0.165 h (inactive).

Q: Which period change does the source give for CC1=C(/C=C/C(C)=C/C=C/C(C)=C\C(=O)O)C(C)(C)CCC1 here?
A: The period change was 0.45 h (inactive).

Q: For O=c1ccc2ccc(O)c(O)c2o1, which period change is on record?
A: The period change was 0.03 h (inactive).

Q: For CN(C)c1nc(N(C)C)nc(N(C)C)n1, which period change is on record?
A: The period change was -0.095 h (inactive).

Q: Which period change does the source give for CNCCC(Oc1ccc(C(F)(F)F)cc1)c1ccccc1 (configuration not stated) here?
A: The period change was -0.16 h (inactive).

Q: With CC(C)NCC(O)COc1ccc(CC(N)=O)cc1 (configuration not stated) as the compound, how does the period change read?
A: The period change was 0.015 h (inactive).

Q: For CC(C)NCC(O)COc1cccc2ccccc12 (configuration not stated), which period change is on record?
A: Its period change is -0.115 h (inactive).

Q: Which period change does the source give for O=[N+]([O-])c1cccc2cn[nH]c12 here?
A: Its period change is -0.295 h (inactive).
